Screening results: PubChem, National Center for Advancing Translational Sciences (NCATS)
Sampled rows, rich in hits. Any-hit rate of the full collection: about 19%.
HT1080-NT tox: kills 2HG-producing HT-1080-NT fibrosarcoma cells; HT-1080-NT fibrosarcoma viability, CellTiter-Glo ATP luminescence, 48 h; Potency, µM (top dose mostly 46.1 µM), inactives show top-dose activity, negative = less viability, actives largely listed as cytotoxic; 1.6% of 360,000 active; AID 686970;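 note: NT is the 2HG producing partner of a matched IDH1 knockdown line; potency is the fitted concentration of half-maximal effect; 0% = DMSO-treated cells and -100% = media-only wells without cells; nearly all actives have a fitted effect of over 55% in size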
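Toxicity toward the 2HG-producing NT line was scored as %Activity, normalised to DMSO and no-cell wells, from CellTiter-Glo luminescence after 48 hours' treatment.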
TDP1 cell CPT: growth inhibition of DT40 Tdp1-/-;hTDP1 cells with camptothecin (screen for TDP1 inhibitors). Potency, µM (doses to about 46.2 µM), without a hit: top-dose activity change, negative = growth inhibition, actives largely listed as inhibitors. chicken DT40 Tdp1-/-;hTDP1 cells + 20 nM CPT, ATP luminescence, 48 h. AID 686979. 12% of 420,000 active; note: potency is the fitted concentration of half-maximal effect; nearly all actives have a fitted effect of over 55% in size
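Chicken DT40 Tdp1-/- cells complemented with human TDP1, 400 cells/well, exposed to compounds plus 20 nM camptothecin for at least 48 h at 37 C; viability read as ATP content by CellTiter-Glo luminescence.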
HT1080 IDH1KD tx: HT-1080 IDH1 knockdown cell toxicity (counter line). HT-1080 IDH1 knockdown viability, ATP luminescence, 48 h. Potency, µM (titrated, usually from 46.1 µM), without a hit: at the highest dose activity, negative = toxicity, actives largely listed as cytotoxic. 2% of 360,000 active. AID 686971;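 note: potency is the fitted concentration of half-maximal effect; 0% = DMSO wells and -100% = cell-free medium wells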
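Using the IDH1-knockdown HT-1080 line run in the same batch and compound series as the NT line, viability after 48 h at 37 °C was determined by CellTiter-Glo luminescence and expressed as % activity.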
IL-1B inflam inh: blocks inflammasome-driven IL-1 beta release. THP-1 LPS/ATP IL-1B secretion, AlphaLISA, 16 h; hits give low values. activity change, % at 57.5 µM. 4.7% of 360,000 active. AID 743279; in the data active = activity change below about -50%; inconclusive = mostly about -30% to -49%
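Secreted IL-1B measured by AlphaLISA bead assay after 16 h compound exposure of THP-1 cells; compounds (final up to 57.5 uM) added 1 h before LPS (250 ng/mL) and ATP (1.25 mM) stimulation; lower signal means less secretion.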
TDP1 cell noCPT: qHTS for Inhibitors of human tyrosyl-DNA phosphodiesterase 1 (TDP1): qHTS in cells in absence of CPT | DT40 Tdp1-/- hTDP1 cells, no CPT, ATP luminescence, 48 h | 15% of 420,000 active | AID 686978, 2013 | Potency, µM (doses to about 46.2 µM), without a hit: at the top dose activity change, negative = growth inhibition, most hits filed as inhibitors; note: potency is the fitted concentration of half-maximal effect; nearly all actives have a fitted effect of over 55% in size
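Chicken DT40 Tdp1-/- cells stably complemented with human TDP1 were seeded at 400 cells/well with DMSO in place of 20 nM camptothecin. After compound pinning, cells grew at least 48 hr at 37 °C; viability read by CellTiter-Glo luminescence.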
* marks the source's active call; other numbers are inactive results; ? = inconclusive; . = no result shown; [ ] = remark or other dose. Unless noted, calls come from the whole dose curve; as a rule, active = well fitted curve in the direction sought with a large enough effect; inconclusive = small, poorly fitted or top-dose-only effect, or another doubt; inactive = no such curve, though single readings can be large; an effect the other way counts as inactive or inconclusive. Unless noted, % is set by controls: 0 for no effect and ±100 for the full control effect.

SMILES	HT1080-NT tox	TDP1 cell CPT	HT1080 IDH1KD tx	IL-1B inflam inh	TDP1 cell noCPT
CCOC(=O)C1(Cc2ccc(OC)cc2)CCN(C(=O)c2sc(C)nc2C)CC1	1%	26µM*	-6%	25	23µM*
CCCn1c(=O)c(C(=O)NC(C)c2ccccc2)c(O)c2ccccc21 (stereo not given)	1%	?	12%	2	26µM*
CCCCN1C(=N)N([C@@H](CCC)CN2CCC[C@H]2CN2C(N)=NC[C@@H]2Cc2ccccc2)C[C@H]1[C@H](C)CC	5%	13µM*	-8%	-5	12µM*
Cc1cccc(C(=O)NCC(=O)OCc2cc(=O)n3nc(C)sc3n2)c1	.	-1%	.	.	3%
CC(C)(C)OC(=O)NCCCC[C@H](NC(=O)c1nc[nH]c1C(=O)NCc1ccccc1)C(=O)OC(C)(C)C	-16%	?	?	?	?
CCN1CCCC1CNC(=O)c1cnn(-c2ncc3c(n2)-c2ccc(OC)cc2CC3)c1C1CC1 (stereo not given)	.	15%[9.04 µM]	.	.	-21%
Cc1ccc(-n2c(SCc3cccc(F)c3)nc3[nH]ncc3c2=O)cc1C	.	21µM*	.	.	21µM*
Cc1cccc(C)c1NC(=O)CN(C)C(=O)C1CCN(c2ncnc3sc(C)c(C)c23)CC1	-12%	?	-11%	-6	?
Clc1ccc(SCCN2CCNCC2)cc1	-12%	?	-13%	-4	18µM*
COc1ccc(C(=O)CNc2ccccc2C#N)cc1	1%	?	-9%	-9	21µM*
CC(C)NC(=O)c1cc(C2CCCCN2C(=O)c2cc(C(C)(C)C)nn2C)on1 (stereo not given)	9%	?	-2%	22	13µM*
COc1ccc(C2OC3C(CO)OC(n4cnc5c(=O)[nH]c(N)nc54)C3O2)cc1 (stereo not given)	.	0%	.	.	0%
COC(=O)c1cc2oc3ccccc3c2n1CC(=O)Nc1ccc(OC)c(OC)c1	.	-20%	.	.	-8%
CC(C)c1ccc(S(=O)(=O)c2nnn3c2nc(N2CCCC2)c2sccc23)cc1	.	24%	.	.	10%
CCn1c(SCC(=O)NC2CCCC2)nnc1-c1cccnc1	4%	8%	6%	34	-1%
Cc1ccccc1N=C1NC(=O)/C(=C/c2cccn2-c2cccc(C(=O)O)c2)S1	9%	8%	11%	52	3%
CC(C)(C)c1cnnn1-c1ccc(/C=N/Nc2ccc([N+](=O)[O-])cc2)cc1	-9%	18µM*	-17%	-14	13µM*
CCN(Cc1ccccc1)S(=O)(=O)c1ccc(C(=O)N(CCCN(C)C)c2nc3c(C)c(C)ccc3s2)cc1	?	?	18µM*	-84*	16µM*
CCCn1nc(C(=O)Nc2ccc(-n3cnnn3)cc2)c2ccccc2c1=O	3%	?	14%	-14	12µM*
CN(c1ccccc1)c1ccc(/C=C(\C#N)c2nnc3n2CCCCC3)cc1[N+](=O)[O-]	-9%	18µM*	?	-106*	12µM*
CCOC(=O)C1=NOC2(C1)C(=O)Nc1ccc(OC)cc12 (stereo not given)	14%	-13%	2%	-19	-12%
COc1ccc(C(=O)CC(=O)C(=O)Nc2ccccc2)cc1	0%	?	-1%	-10	-27%
Cc1ccc(NC(=O)c2ccccc2NS(=O)(=O)c2ccc(Cl)s2)cc1S(=O)(=O)N1CCOCC1	?	13µM*	?	?	12µM*
COc1ccc(Cc2nnc(N/N=C/c3ccc(Br)cc3)[nH]c2=O)cc1OC	?	-1%	-1%	-1	2%
COC(=O)c1nc(-c2ccccc2)nc(-c2ccccc2)c1C(=O)OC	0%	13%	4%	38	-13%
SMILES	HT1080-NT tox	TDP1 cell CPT	HT1080 IDH1KD tx	IL-1B inflam inh	TDP1 cell noCPT
Cc1ccc2c(c1)C(O)(CC(=O)/C=C/C=C/c1ccccc1)C(=O)N2 (stereo not given)	-8%	?	-6%	-56*	?
Cc1ncc(CO)c(/C=N/NC(=S)Nc2cccc(Cl)c2)c1O	-12%	?	-24%	35	16µM*
Cc1cc(OC(=O)c2ccccc2Br)cc(=O)n1C	-21%	21µM*	-2%	-21	?
CCOc1ccc(N(CC(=O)N2CCCCCC2)S(=O)(=O)c2ccc(F)cc2)cc1	3%	-17%	-1%	-5	-6%
COc1cccc(CSc2nccn2C)c1	1%	-7%	-1%	-13	-20%
c1cncc(N=c2scc(-c3cccc4ccccc34)n2CCCn2ccnc2)c1	?	?	-24%	-4	?
C=CCNCCCCOc1ccccc1-c1ccccc1	?	?	?	-85*	?
O=C(O)[C@@H]1CCCN(S(=O)(=O)c2cccc3cccnc23)C1	12%	33%	13%	0	-2%
Cc1ccc(-n2c(=O)c3cccnc3n2CC(=O)Nc2cc(C)cc(C)c2)cc1	.	?	.	.	-100%
O=C(O)COc1ccc(Br)cc1/C=N\Nc1ccccn1	4%	?	3%	10	?
Cc1nc(C)c(C(=O)Nc2ccc(Oc3ccccc3)cc2)o1	?	?	-1%	32	15µM*
Cc1ccc(S(=O)(=O)Nc2ccc3nc(-c4cccn4C)[nH]c3c2)cc1	7%	?	1%	-50*	?
O=C(NC1CCN(Cc2ccccc2)CC1)c1ccccc1OCc1ccccc1	9%	?	-2%	-3	7.3µM*
CC(C)Cn1c(=O)c(C(=O)Nc2cnccn2)c(O)c2ccccc21	1%	?	5%	31	26µM*
O=C(COC(=O)/C=C/c1cccc(Br)c1)NC1CCCC1	24%	2%	26%	-17	?
Cc1ccc(C)c(CNC(=O)c2ccc3c(c2)nc2n3CCC(C)C2)c1 (stereo not given)	.	?	.	.	21µM*
CCCCOc1ccc(C(=O)NCC(=O)NCCOc2ccccc2OC)cc1	-3%	-16%	-2%	-15	-7%
COc1ccccc1/C=C/c1nc(C#N)c(N2CCCCCC2)o1	.	?	.	.	-27%
CS(=O)(=O)N1CCC2(CC1)CN(Cc1nccs1)C2	.	8%	.	.	-6%
COCCNC(=O)C(c1cccs1)N(C(=O)Cn1nnc2ccccc21)c1ccccc1 (stereo not given)	16%	-16%	18%	-1	-9%
Cc1cc(C)n(-c2nc(SCC(=O)O)c3c4c(sc3n2)COC(C)(C)C4)n1	-2%	?	-19%	54	?
